According to the supplement of paper PMC4723716:
The full ranking holds about 3,600 compounds; the median of “viability index relative to DMSO control” is about 0.81, and the lowest 2% start at about 0.13. Only a selection was taken, and the lowest values are over-represented in it overall.

system: Plasmodium falciparum NF54 stage V gametocytes; test: viability index relative to DMSO control (fraction); higher = less gametocyte killing; conditions: 1.25 µM, incubation time: 72 h
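Also: Saponin-lysis sexual stage assay in serum-free medium: MitoTracker Red CMXRos staining plus saponin, high-content imaging, particle count per well divided by plate mean of DMSO wells.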

SMILES	viability index
COc1cc(C(c2c(C)n(C)n(-c3ccccc3)c2=O)c2c(C)n(C)n(-c3ccccc3)c2=O)cc(Cl)c1OCc1ccccc1	0.699
CC(=O)N(C1=C(N2CCOCC2)C(=O)c2ccccc2C1=O)c1ccc(Cl)c(Cl)c1	0.351
S=C(NN=CC=NNC(=S)Nc1ccccc1)Nc1ccccc1	0.104
Cc1cc2nc(NC(=N)N)nc(C)c2cc1C	0.718
CCOc1ccc2nc(C)cc(Nc3ccc(C)c(Cl)c3)c2c1	0.852
COc1ccc(Cl)cc1NC(=O)C1c2ccccc2C(=O)N(CC(C)C)C1c1cccs1 (stereo not given)	0.426
CCCNC1=C(N(C(C)=O)c2cccc(F)c2)C(=O)c2ccccc2C1=O	0.0245
Cc1cc(Nc2cccc([N+](=O)[O-])c2)nc2cc(O)ccc12	0.819
O=C(Nc1ccc(-c2nc3ccccc3[nH]2)cc1)c1ccc(Cl)c(Cl)c1	1.03
Cc1ccccc1N1C(=O)C2C3c4ccccc4C(C(=O)O)(c4ccccc43)C2C1=O (stereo not given)	0.616
CC(C)(C)c1ccc(Cn2nnc3c(O)nc(C4CCN(C(=O)c5ccccc5)CC4)nc32)cc1	0.736
CCOC(=O)c1sc(Nc2c(Cl)cc(S(N)(=O)=O)cc2Cl)nc1C	0.886
Cc1oc2c(c1C(=O)NC1CCS(=O)(=O)C1)C(=O)c1ccccc1C2=O (stereo not given)	0.0502
Cc1cc(C)nc(Nc2nc(C)c3cc(C)c(C)cc3n2)n1	0.196
CCN(CC)c1ccc(C=NNC(=O)c2ccc(Nc3nc(-c4ccccc4)cs3)cc2)c(O)c1	0.675
CCCn1nc(Oc2nc(NCC)cc(OC)n2)ccc1=O	0.859
O=C(O)CCNc1ccccc1[N+](=O)[O-]	0.971
COc1cc(C(=O)Nc2nnc(-c3ccccc3)o2)cc(OC)c1OC	0.81
COc1cc2nc(N3CCN(c4nc(N)c5cc(OC)c(OC)cc5n4)CC3)nc(N)c2cc1OC	0.0192
O=c1c(=O)n(Cc2cccc(C(F)(F)F)c2)ccn1CCc1ccccc1	0.751
COc1cc(Nc2cncc(-c3ccc(C(N)=O)cc3)n2)cc(OC)c1OC	0.0179
CC(=O)N(C1=C(N2CCOCC2)C(=O)c2ccccc2C1=O)c1ccc(Br)cc1	0.408
O=C(Nc1ccc(Oc2ccc(OC(F)(F)F)cc2)cc1)C1CC1	0.693

SMILES	viability index
CCCOC(=O)C1=C(C)NC2=C(C(=O)CC(c3ccc(OC)c(OC)c3)C2)C1c1ccc([N+](=O)[O-])cc1 (stereo not given)	0.514
c1ccc2c(c1)ccc1cc3cccc[n+]3cc12	0.0821
Cc1cc(N2CCCCC2)nc2ccc(NC(=O)c3cccc([N+](=O)[O-])c3)cc12	0.787
COc1ccccc1NC(=O)C(=O)NCCc1ccc(OC)c(OC)c1	0.413
COc1ccc(Nc2nc(NN=Cc3cccc([N+](=O)[O-])c3OC)nc(Nc3ccc([N+](=O)[O-])cc3)n2)cc1	0.469
COc1ccccc1NC1=CC(=NS(=O)(=O)c2cccs2)c2ccccc2C1=O	0.0154
O=C(CN(CCN1CCOCC1)S(=O)(=O)c1ccccn1)N1CCN(C(c2ccccc2)c2ccccc2)CC1	0.637
O=C(Nc1ccc2nc3n(c(=O)c2c1)CCCCC3)C(=O)N1CCN(c2cccc(Cl)c2)CC1	0.432
O=[N+]([O-])c1cc(Br)c(Nc2ccccc2)c([N+](=O)[O-])c1	0.0522
CCOC(=O)c1[nH]nc(C(=O)c2ccccc2)c1-c1ccccc1	1.27
N#Cc1c(-c2ccccc2)cc(N2CCN(C3CCCCC3)CC2)n2c1nc1ccccc12	0.822
O=C(C[n+]1cc(-c2ccc(F)cc2)n2c1CCC2)Nc1ccc(Cl)cc1	1.44
COc1cc(OC)c(NC(=O)C2c3ccccc3C(=O)N(CC(C)C)C2c2cccs2)cc1Cl (stereo not given)	0.0683
Cc1cccc(CCNc2cc(C)nc3ncnn23)c1	0.982
CCOc1ccc2nc3cc(NCc4ccco4)ccc3c(N)c2c1	0.775
CC(C)(C)NC(=S)NN=CC=NNC(=S)NC(C)(C)C	0.299
CC(=O)N(C1=C(N2CCCCC2)C(=O)c2ccccc2C1=O)c1cccc(Cl)c1	0.144
Fc1ccc(CSc2nc3cccnc3[nH]2)cc1	1.24
C=CCOC(=O)C1=C(C)N2CCSC2=C(C#N)C1c1ccco1 (stereo not given)	1.13
CC(=O)NC1=NN(C(C)=O)C(c2ccc(Br)cc2)S1 (stereo not given)	0.944
CC(=O)N(C1=C(N2CCC(C)CC2)C(=O)c2ccccc2C1=O)c1cccc(F)c1	0.892
CN1C(=O)N(C)C2(c3ccccc3)NN3C(=NC12c1ccccc1)SC1=C3C(=O)c2ccccc2C1=O (stereo not given)	0.0309
